This note sets out measurements from PubChem BioAssay AID540308 (The Scripps Research Institute Molecular Screening Center, 2011).

In all, about 360,000 compounds went through this assay and about 3,500 (0.97%) were called active. Shown is part of a subset that was picked to be rich in actives. A number with no mark means an inactive call.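 How the source made its calls: active means activation above a per-plate cutoff, the mean activation of sample wells on that plate plus 3 SD (cut at about 8% in these data); inactive means the rest.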

For this assay, the target named is Melanocortin receptor 4 (Homo sapiens) (UniProt P32245). Nature of the assay: MC4R agonists recruiting beta-arrestin, primary screen, cell-based, luminescence, agonist arm of biased-ligand search (AID 540308). The conditions noted are these: U2OS MC4R beta-arrestin complementation, at 8.9 µM, active compounds read high, percent of melanotan II response, DMSO zero.
Melanocortin receptor 4 (Homo sapiens), sequence (P32245 whole entry, looked up): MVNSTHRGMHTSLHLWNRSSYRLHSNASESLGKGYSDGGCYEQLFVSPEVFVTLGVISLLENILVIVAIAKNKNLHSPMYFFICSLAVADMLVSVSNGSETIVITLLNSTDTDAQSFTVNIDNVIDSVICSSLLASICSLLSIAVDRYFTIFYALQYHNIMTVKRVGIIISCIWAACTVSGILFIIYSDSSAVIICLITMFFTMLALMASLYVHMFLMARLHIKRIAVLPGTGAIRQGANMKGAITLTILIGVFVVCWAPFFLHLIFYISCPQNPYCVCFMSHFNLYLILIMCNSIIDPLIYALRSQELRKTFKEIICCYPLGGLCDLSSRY
Regarding `COC(=O)c1sccc1NN1C(=O)c2ccccc2C1=O`, the activation is 1.29%. For the compound `Cc1ccc(Nc2nc(N)nc(CSc3nnc(C)s3)n2)cc1`, the activation was -0.99%. With `CCCCC(=O)N(C)c1c(CC)nc2c(OCc3ccc(S(C)(=O)=O)cc3)cccn12` the figure was 0.14%. With `O=C(Nc1nnc(Cc2ccc(Cl)cc2)s1)c1ccncc1` the figure was -0.7%.

Consider `C/C(=N\OCC(=O)Nc1ccc(Br)cc1)c1cccs1`, for which the activation is -4.16%. The figure for `N/C(=N\OC(=O)Cc1ccccc1[N+](=O)[O-])c1ccc(Br)cc1` is -1.47%.

Regarding `CCN(c1ccccc1)S(=O)(=O)c1ccc(NC(=O)C(C)(C)C)cc1`, the activation is -0.35%. `O=C(Nc1nc(-c2ccc(-c3ccccc3)cc2)cs1)c1cnccn1`: the activation is 25.9% (active). With `COc1ccc(-c2cc3nc(NCCOc4ccccc4)ccn3n2)cc1` the figure was 4.13%; with `Cc1ccc(Nc2nnc(SC(C)C(=O)NC3CC3)s2)cc1` (centres undefined), 1.11%; with `CN(C(=O)CCN1C(=O)/C(=C/c2ccccc2F)SC1=S)C1CCS(=O)(=O)C1` (centres undefined), -1.67%.

For the compound `Cc1ccc(F)c(S(=O)(=O)NC(=O)C2(C)CCN2C(=O)CCc2cccs2)c1` (centres undefined), the activation was 0.83%. `Cc1ccc(C)c(N2CCN(S(=O)(=O)c3ccc4c(c3)oc(=O)n4C)CC2)c1`: the activation is -1.63%. As for `COc1c(C)cc(C(O)c2ncc(-c3cccc(C(F)(F)F)c3)[nH]2)cc1C` (centres undefined), the activation was 2.23%.

Consider `CC1(C(=O)Nc2cccc3c2CCCC3)CCN1C(=O)C1(c2ccccc2)CC1` (centres undefined), for which the activation was 1.08%.

For `O=C(Cn1nnc(-c2ccccc2)n1)N/N=C/c1ccc(-c2ccc(Cl)cc2)o1`, the activation was 9.43% (active). Take `COc1cccc(-c2cnc3c(NC(C)=O)cc(-c4cc(F)ccc4OC)cn23)c1`: the activation is 29.8% (active). For `O=C1N/C(=C/c2cccn2-c2ccccc2)C(=O)N1c1cccc(Cl)c1`, the activation was 30.7% (active). As for `Cc1nc2c(OCc3ccc(Cl)cc3Cl)cccn2c1N(C)CC1CC1`, the activation was -3.94%. The figure for `CCOC(=O)C1CCCN(C(=O)c2ccc(N(C)C)cc2)CC1` (centres undefined) is -0.51%; for `COc1ccc(Sc2ccc(NC(=O)c3cccc(Cl)c3)cc2C#N)cc1` it is -0.48%.

Turning to `CC(C)Nc1ncnc2c1nnn2Cc1ccccc1`, the activation was -0.12%. The figure for `Cn1c(=S)sc2ccc3ccccc3c21` is 18.2% (active). The figure for `CC1(Oc2ccc(Cl)cc2)CCN(Cc2csc3ccccc23)C1` (centres undefined) is 5.74%; for `COc1ccc(CNC(=O)c2nnn(CC(=O)Nc3cc(C)cc(C)c3)c2N)cc1` it is 0.3%; for `CC(=O)Nc1cnc(-c2ccc(O)cc2C)cn1` it is -2.1%.

Take `O=C(COC(=O)c1cccc(Br)c1)Nc1cccc2c1C(=O)c1ccccc1C2=O`: the activation was 22.1% (active).

For the compound `CS(=O)(=O)c1cccc(-c2ccc3nncn3c2)c1`, the activation is 0.6%. Turning to `Cc1ccccc1NC(=O)c1ccc(COc2ccc3c(C)cc(=O)oc3c2)cc1`, the activation was 19.5% (active). On to `Cc1ccsc1/C=N/Nc1ccc(Cl)nn1`, for which the activation was 12.3% (active). With `CS(=O)(=O)/C(C#N)=C/c1cccn1S(=O)(=O)c1ccc([N+](=O)[O-])cc1`, the activation is -0.77%.

In the case of `COCCNc1nc(Nc2ccccc2Cl)c2sc(-c3ccccc3)cc2n1`, the activation is 10.6% (active). Turning to `COc1ccc(Cl)cc1-n1c(C)cc(C(=O)OCC(=O)N2CC(=O)Nc3ccccc32)c1C`, the activation is 15.3% (active).

On to `Cc1ccc(-c2csc(NC(=O)Cn3[nH]c(=O)c4ccccc4c3=O)n2)cc1`, for which the activation was 16.1% (active).

As for `CCOC(=O)C1CCCN(C(=O)c2ccc(C)c(F)c2)CC1` (centres undefined), the activation was -1.19%. The figure for `CCCNS(=O)(=O)c1ccc2c(c1)CCCN2C(C)=O` is -3.18%; for `O=C(CCCCCn1c(=S)[nH]c2cc3c(cc2c1=O)OCO3)N1CCN(c2ccc(F)cc2)CC1` it is 13.7% (active). The figure for `COC(=O)C(C)Oc1ccc2c(c1)O/C(=C\c1cccc(Br)c1)C2=O` (centres undefined) is 0.36%; for `CC1(Cc2ccccc2C#N)C(=O)Nc2ccc(-c3ccc4[nH]ccc4c3)cc21` (centres undefined) it is -2.44%.

Regarding `CCCOC(=O)c1[nH]c2c(c1C)C(=O)CC(c1cccs1)C2` (centres undefined), the activation is -0.13%. `CCSc1nc2sc3c(c2c(=O)[nH]1)CC(C)(C)OC3`: the activation was -0.6%. The figure for `Cc1nn2cc(-c3ccc(Cl)cc3)cnc2c1Br` is 13.2% (active); for `NCCCNC(=S)NCCCN(Cc1ccc(Cl)cc1)c1ccc(Br)cn1` it is 5.16%; for `COc1cccc(CNC(=O)c2cccnc2Sc2ccc(Cl)cc2)c1` it is 0.85%.

On to `Cc1ccc(NC(=O)COc2ccc(/C=C3/NC(=O)NC3=O)cc2)cc1`, for which the activation is -1.81%. With `COc1ccc(C(=O)N2CCCCC2c2cc(C(=O)Nc3ccccc3)no2)cc1` (centres undefined) the figure was -1.46%; with `CC(C)Nc1ncnc2c1ncn2[C@H]1CN(Cc2ccncc2)C[C@@H](CO)O1`, 2.39%. Take `CC(=O)c1cccc(-c2cnc3c(NC=O)cc(-c4ccc(N(C)C)cc4)cn23)c1`: the activation was 10% (active). The figure for `COc1cc(C2C(C(=O)Nc3ccc(F)cc3)=C(C)Nc3nc(CCCO)nn32)cc(OC)c1OC` (centres undefined) is -1.43%; for `Cc1ccccc1-c1nc(NC(C)C)nc2cc(-c3ccccc3)sc12` it is -0.61%; for `CCN(c1ccccc1)S(=O)(=O)c1ccc(C(=O)Nc2ccccc2OC)cc1` it is 0.77%.

In the case of `CN(C)CCNC(=O)c1ccc(-c2cn3c(-c4ccc(Oc5ccccc5)cc4)cnc3cn2)cc1`, the activation was 1.4%. Turning to `Cc1cccc(CNC(=O)c2sc(=O)n(Cc3ccccc3C)c2C)c1`, the activation was 0.16%. As to `Cc1noc(C)c1-c1ccc(C(=O)NCc2ccncc2)c2occc12`, the activation is -0.03%.

Take `CCC(=O)N1CCCC1(C)C(=O)Nc1ccc2c(c1)CCN2C(C)=O` (centres undefined): the activation was -1.65%. With `CN(C(=O)CN1CCN(c2cc(-c3ccc(OCc4ccccc4)cc3)ncn2)CC1)c1ccccc1` the figure was -0.62%; with `COc1ccc(/C=C2/SC(=O)N(CCCCCC(=O)Nc3ccccc3C(=O)O)C2=S)cc1`, -0.47%. Turning to `Cc1nn(-c2ccccc2)c(Cl)c1/C=N/NC(=O)c1nn(C)cc1[N+](=O)[O-]`, the activation is -2.85%. With `CCc1nc2c(OCCOc3ccccc3)cccn2c1N(C)C(=O)c1cccs1` the figure was 0.14%.

Regarding `CCCOc1ccc(F)cc1-c1cc(C(=O)Nc2ccc(F)cc2)[nH]n1`, the activation is 0.53%. With `CC1(C(=O)NCc2ccc3c(c2)OCO3)CCN1C(=O)Cc1cccs1` (centres undefined) the figure was 0.72%; with `Cc1ccc(C(=O)NC(=S)Nc2ccc(N3CCOCC3)cc2)cc1`, -0.72%.

As for `Cc1ccc(C(O)c2ncc(-c3ccccc3F)[nH]2)cc1F` (centres undefined), the activation is -0.39%.

Regarding `COc1ccc(C(C)(O)c2nc(-c3ccc(C)c(C)c3)cs2)cc1` (centres undefined), the activation was 0.79%. The figure for `Cc1ccccc1Cn1c(C)c(C(=O)NCc2cccc(C(F)(F)F)c2)sc1=O` is 2.6%. The figure for `CNc1cc(-c2c(OC)cccc2OC)ncn1` is 0.41%; for `COc1ccccc1Cn1c(CO)nc2ccccc21` it is 1.82%. Turning to `CCN(CC)C(=O)C1CCCN(Cc2cccc(Cl)c2)C1` (centres undefined), the activation is -1.07%. The figure for `CCCNC(=O)c1cc(C2CCCCN2S(=O)(=O)c2ccc(C#N)cc2)on1` (centres undefined) is 0.19%. With `Cc1c(C(=O)N2CCN(c3ccc(F)cc3)CC2)oc2c1C(=O)CCC2`, the activation was -0.69%. As for `CCc1nc2ccc(C(=O)NCCNC(C)=O)cn2c1N(CC)Cc1cccc(Br)c1`, the activation is -0.75%. The figure for `CC1(C(=O)Nc2ccccc2Br)CCN1C(=O)CC1CC1` (centres undefined) is 1%; for `COc1cccc(-n2c(SCC(=O)NC3CCCCC3)nc3n[nH]c(C)c3c2=N)c1` it is -1.4%; for `O=C(Nc1ccc(Cl)cc1)c1csc([C@@H]2O[C@H](CO)[C@H](O)[C@H](O)[C@H]2O)n1` it is -0.59%. Take `CC1(C(=O)N/N=C/c2cc3c(cc2Br)OCO3)CC1(Br)Br` (centres undefined): the activation is -3.59%.

As to `OC[C@@H]1CN(Cc2ccc(-c3ccccc3)cc2)C[C@H](n2cnc3c(NC4CCCC4)ncnc32)O1`, the activation was 5.7%. The figure for `CC(C)C(=O)Nc1c(C(=O)c2ccc(F)cc2)oc2ccccc12` is 1.16%. With `Cc1cccc(-c2cnc(C(O)c3cc(C)cc(C)c3)[nH]2)c1` (centres undefined) the figure was -1.6%; with `COc1ccc2oc(=O)cc(-c3cc4ccccc4o3)c2c1`, 8.24% (active). As to `c1ccc(Cn2nnc3c(NCC4CC4)ncnc32)cc1`, the activation was 2.35%. On to `CCOc1ccc(/C=C/C(=O)OCC(=O)c2ccccc2OC)cc1OC`, for which the activation is 12.9% (active). The figure for `COCCNc1nnc(SCC(=O)NNC(=O)c2ccco2)s1` is -0.17%; for `CCCCN(C=O)c1c(CC)nc2c(OCc3ccccc3C(=O)OC)cccn12` it is 0.49%; for `CC1(C(=O)Nc2cccc(Oc3ccccc3)c2)CCN1Cc1ccccc1Cl` (centres undefined) it is -1.51%.
